This is a sample that favours compounds with a hit; in the whole collection about 21% have one here.
SARS PLP yeast – SARS-CoV PLP inhibition in yeast; S. cerevisiae expressing SARS-CoV PLpro, growth rescue; Potency, µM (highest dose often 32.9 µM), most hits filed as activators; 330,000 tested, 0.19% active; AID 485353; calls by dose curve; note: nearly all actives have a fitted effect of over 55% in size
Shiga inhibitor – Shiga toxin inhibition; 290,000 tested, 9.2% active; inhibition, % at 38.7 µM; Vero cells, Shiga toxin protein synthesis inhibition reporter; in the data active = inhibition mostly above about 28%, no sharp cut-off; inactive = mostly below about 43%
NS1 function inh – blocks influenza NS1 protein function; Potency, µM (titrated, usually from 46.1 µM); AID 2326; 270,000 tested, 0.4% active; calls by dose curve; note: actives are rising curves; nearly all actives have a fitted effect of over 50% in size
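Read-out: OD600 growth recovery of NS1-expressing budding yeast. Cells grown overnight at 30C in -URA glucose medium, washed, resuspended and diluted 1:100 in 2% galactose assay medium, pH 6.0. Same strain lacking NS1 served as positive control.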
Pf growth 96h – inhibits malaria parasite growth, 96 h. P. falciparum luciferase reporter growth, 96 h. Potency, µM (top dose mostly 28.7 µM), actives largely listed as inhibitors. 320,000 tested, 6.9% active. AID 504834
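96 h incubation, 37 C, 5% CO2, of luciferase-reporter P. falciparum-infected RBCs (2% hematocrit, 0.05% parasitemia final) with test compounds; endpoint luminescence.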
Cycloheximide cs – counter-screen for Shiga toxin inhibitors: cycloheximide protein synthesis inhibition | 300,000 tested, 12% active | max response, % | cell reporter, cycloheximide protein synthesis inhibition counterscreen; in the data active = max response mostly above about 13%, no sharp cut-off; inactive = mostly below about 14%; note: read at 38.3 µM for the half of the compounds with a filed dose
Pf growth 48h – inhibits P. falciparum growth in the first generation, 48 h. AID 504832. Potency, µM (highest dose often 28.7 µM), actives largely listed as inhibitors. 310,000 tested, 5.9% active. P. falciparum luciferase growth in erythrocytes, 48 h
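Here the parasites carry a stable luciferase gene and grow inside erythrocytes in Albumax-based RPMI medium with compound for one erythrocytic cycle. Activity is scored as loss of luminescent signal.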
Hits are given with their value; . = inactive; ? = inconclusive; / = no result shown; ! = not active in a repeat. Unless noted, calls come from the whole dose curve; as a rule, active = well fitted inhibition curve with a large enough effect; inconclusive = small, poorly fitted or top-dose-only effect, or another doubt; inactive = no such curve, though single readings can be large or run the other way.

SMILES	SARS PLP yeast	Shiga inhibitor	NS1 function inh	Pf growth 96h	Cycloheximide cs	Pf growth 48h
CC(=O)c1c(O)cc(O)c(C(C)=O)c1O	.	.	.	.	.	10µM
CCC(N)Cc1c[nH]c2ccccc12 (configuration not stated)	.	.	.	0.67µM!	.	.
CN1CCSc2ccc(C(=O)Nc3cccc(F)c3)cc21	.	53	.	.	55	.
O=C(Nc1cccc(-c2nn[nH]n2)c1)c1ccc(Br)s1	.	.	.	?	23	.
COc1cccc(C(C(=O)NCC2CCCO2)N(C(=O)Cn2nnc3ccccc32)c2ccccc2C(C)=O)c1OC (configuration not stated)	.	.	.	.	.	?
Cc1[nH]c2ccccc2c(=O)c1C(=O)/C=C/c1ccccc1	.	.	.	?	.	?
O=C(N/N=C/c1cccnc1)c1ccc([N+](=O)[O-])cc1	.	.	.	?	.	.
c1ccc(-c2cnc(-c3ccc(-c4ncc(-c5ccccc5)o4)cc3)o2)cc1	/	/	.	/	/	/
COc1cc(NC(=O)c2cccnc2)ccc1-c1cc2ccccc2oc1=O	.	.	/	.	.	.
O=C(O)CCN1C(=O)C2CCCCC2C1=O (configuration not stated)	.	.	.	0.738µM	.	/
CC12CCC(C(=O)Nc3ccc4c(c3)OCCO4)(OC1=O)C2(C)C (configuration not stated)	.	94	.	/	47	.
CCOC(=O)C1=C(C)NC(=O)NC1/C=C/c1ccccc1OC (configuration not stated)	.	.	.	.	.	.
CNC(=S)Nc1ccc(Cc2ccncc2)cc1	.	.	.	.	.	.
CCN(c1ccccc1)S(=O)(=O)c1ccc2ccccc2c1	.	.	.	.	.	.
CC(C)CC(C(=O)NC(C)(C)C)N(Cc1cccs1)C(=O)c1snc(C(N)=O)c1N (configuration not stated)	.	47	/	.	49	.
O=C1NC(=O)N(Cc2ccccc2)C(=O)/C1=C\N1CCCc2ccccc21	?	.	?	.	27.9	.
CC1(C)C2CCC(C2)C1C/C=N/NC(N)=S (configuration not stated)	.	.	.	.	.	.
CC1CCCCC12NC(=O)N(Cc1cc(=O)n3ccsc3n1)C2=O (configuration not stated)	.	.	.	.	30	.
Nc1cc2nc3ccccc3oc-2cc1=O	.	42	.	4.7µM	28	4.7µM
Cc1ccc(NC(=O)CCNC(=O)c2ccccc2Cl)cc1S(=O)(=O)N1CCOCC1	.	/	/	?	/	.
CCOC(=O)C1CCN(C(=O)c2cc3c(=O)n4ccccc4nc3n2C)CC1	.	.	.	.	.	.
COc1ccc([C@@H]2[C@@H]3C(=O)N(C(C)(C)C)C(=O)[C@@H]3[C@]3(CC(C)C)C(=O)N(c4ccccc4)C(=O)N23)cc1	.	.	.	?	16	?
CCOCCCNC(=O)c1cn(CC)c2ccc(S(=O)(=O)N3CCOCC3)cc2c1=O	.	.	.	10µM	.	.
CCCCCn1c(CN2CCN(Cc3ccccc3)CC2)nc2c1c(=O)n(C)c(=O)n2C	.	.	.	?	.	8.3µM
Cc1cccc(C)c1OCc1cc(C(=O)N(Cc2nccn2C)C(C)C)no1	.	.	.	.	19	?
SMILES	SARS PLP yeast	Shiga inhibitor	NS1 function inh	Pf growth 96h	Cycloheximide cs	Pf growth 48h
COc1cccc(-n2nnnc2SCC(=O)NC2CCCCC2)c1	.	.	.	.	34	.
NS(=O)(=O)c1ccc2c(c1)oc(=O)c1cc(S(N)(=O)=O)ccc12	.	.	.	.	.	.
COc1ccc(-c2csc(N(CCCN(C)C)C(=O)c3ccc(Br)cc3)n2)cc1	.	/	.	?	.	?
Cc1cc(C)cc(NC(=O)C2C3C=CC4(O3)C2C(=O)N(CCN2CCCCC2)C4C(=O)NC2CCCCC2)c1 (configuration not stated)	.	.	.	10µM	.	?
Cc1ccc(-n2ncc3c(NCCCN4CCOCC4)ncnc32)c(C)c1	.	.	.	.	.	/
COc1ccc(NC(=O)c2c3c(nc4ccccc24)CCN(Cc2ccccc2)C3)c(OC)c1	.	.	/	9.3µM	.	7.4µM
COc1ccc(C(CNC(=O)c2ccc(S(=O)(=O)N3CC(C)CC(C)C3)cc2)N(C)C)cc1 (configuration not stated)	.	/	/	/	/	/
COc1ccc(C(=O)Nc2nc(-c3cccs3)cs2)cc1	/	84	.	/	45	.
O=C(Nc1ccc2c(c1)C(=O)OC2)c1ccccc1Cl	.	.	.	.	26	.
COc1cccc(C(=O)NNC2=C(C(=O)C(F)(F)F)CCC2)c1	.	68	.	.	41	.
CC(C)NC(=O)NC(=O)COC(=O)c1cccc(S(=O)(=O)N2CCCCC2)c1	.	.	.	.	.	.
CC(=O)Nc1cc2cc(NS(=O)(=O)c3ccc(C)cc3)ccc2oc1=O	.	.	.	.	.	.
O=C1CCCC(=O)C1=C1SCCCS1	.	.	.	.	.	.
CCNc1nc(NCC)n2c(SC(C(=O)Nc3cc(C)ccc3C)c3ccccc3)nnc2n1 (configuration not stated)	.	.	.	12µM	.	?
Cc1ccc(C(=O)Nc2c(C)cc(C)c3cccnc23)cc1	.	.	.	?	.	.
COc1ccc(OC)c(NC(=O)CSc2nc3n[nH]c(C)c3c(=N)n2-c2cccc(Cl)c2C)c1	.	.	.	?	24.7	?
CCOc1ccc(OCC)c(NC(=O)Cn2c(C)nc3ccccc3c2=O)c1	.	.	/	.	.	.
COc1ccc(C(=O)NC(=S)NC(C)(C)C)cc1Br	?	71	.	5.2µM	21	?
Cc1ccc(S(=O)(=O)N/N=C\c2cc([N+](=O)[O-])ccc2Cl)cc1	.	.	.	.	.	.
CCOC(=O)Cc1csc(N/N=C/c2ccccc2)n1	.	104	.	.	61	.
CCOC(=O)c1cccc(N2C(N)=NC(N)=NC2(C)C)c1	.	.	.	.	.	?
COc1ccc(CNC2CC(C)N(C)CC2C)cc1OC (configuration not stated)	.	.	.	.	.	10µM
CC(NC(N)=O)C12CC3CC(CC(C3)C1)C2 (configuration not stated)	.	.	.	.	.	.
O=C(c1ccccc1-c1nc(-c2ccc(Cl)cc2)no1)N1CCCC1	.	74.5	.	/	45.1	.
CCc1nnc(NC(=O)c2ccc(F)c(S(=O)(=O)N3CCCCC3)c2)s1	.	.	.	12µM	.	.
CCC(Oc1ccc(Br)cc1)C(=O)N1CCN(c2ncccn2)CC1 (configuration not stated)	.	.	.	.	.	.
Brc1ccc(-c2csc(/N=C/N3CCCC3)n2)cc1	.	67	/	.	68	.
